Source: the supplement of paper PMC10849652
About 7,900 targets were measured; listed, in parts, are those with a hit and a random draw of the rest. About 0.6% of all pairs of compound and target were hits. Unmarked numbers belong to inactive results.

Columns and labels:
Test in all cases: log2 fold change, soluble protein after heating vs DMSO (PISA); higher = thermal stabilisation; K562 cells, 10 uM, 30 min; active = over 0.2 and 3.5 SD of the protein, either way, in both replicates (recomputed)
[1] = compound: Cc1ccc(NC(=O)c2ccc(CN3CC[C@H](N(C)C)C3)c(C(F)(F)F)c2)cc1Nc1nccc(-c2cncnc2)n1 [bafetinib]
Procedure, shortened: (§1)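 K562 cells at 2×10^6 cells/mL were given 10 μM compound for 30 min. Aliquots then went through 3 min of heating across 48°C-58°C, were pooled, and were extracted in PBS with 0.5% NP-40 at 4°C, and the supernatant after 21,000xg for 90 min was quantified by TMTpro 16plex LC-MS/MS with channel sums equalised. Thermal stability relative to control samples, from duplicates, is given as log2 fold change.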

[2] = compound: Cc1cccc(CC(=O)N2CCc3c2ccc(-c2cn(C)c4ncnc(N)c24)c3F)n1
Procedure, shortened: as §1

[3] = compound: Cc1cn(-c2cc(NC(=O)c3ccc(C)c(Nc4nccc(-c5cccnc5)n4)c3)cc(C(F)(F)F)c2)cn1 [nilotinib]
Procedure, shortened: as §1

[4] = compound: Cc1nc(Nc2n[nH]c3c2CN(C(=O)N[C@H](CN(C)C)c2ccccc2)C3(C)C)c2sccc2n1
Procedure, shortened: as §1

[5] = compound: Cc1nc(Nc2ncc(C(=O)Nc3c(C)cccc3Cl)s2)cc(N2CCN(CCO)CC2)n1 [dasatinib]
Procedure, shortened: as §1

[6] = compound: Cc1ncc(-c2ccnc(Nc3ccc(S(C)(=O)=O)cc3)n2)n1C(C)C
Procedure, shortened: as §1

[7] = compound: Cn1cc(-c2ccc3c(c2)CCN3C(=O)Cc2cccc(C(F)(F)F)c2)c2c(N)ncnc21
Procedure, shortened: as §1

[8] = compound: Cn1cc(-c2ccc3nnc(C(F)(F)c4ccc5ncccc5c4)n3n2)cn1
Procedure, shortened: as §1

[9] = compound: Cn1cncc1[C@@](N)(c1ccc(Cl)cc1)c1ccc2c(c1)c(-c1cccc(Cl)c1)cc(=O)n2C [tipifarnib]
Procedure, shortened: as §1

[10] = compound: FC(F)(F)c1ccc(/C=C/c2nc(COc3ccc(CCCCn4ccnn4)cc3)co2)cc1 [mubritinib]
Procedure, shortened: as §1

[11] = compound: NC(=O)Nc1cc(-c2cccc(F)c2)sc1C(=O)N[C@H]1CCCNC1
Procedure, shortened: as §1

[12] = compound: NC(=O)c1cnc(N[C@@H]2CCCC[C@@H]2N)nc1Nc1cccc(-n2nccn2)c1
Procedure, shortened: as §1

[13] = compound: NC1(c2ccc(-c3nc4ccn5c(=O)[nH]nc5c4cc3-c3ccccc3)cc2)CCC1
Procedure, shortened: as §1

[14] = compound: NCC(=O)Nc1ccc(-n2nc(C(F)(F)F)cc2-c2ccc3c(ccc4ccccc43)c2)cc1
Procedure, shortened: as §1

[15] = compound: Nc1ccccc1NC(=O)c1ccc(CNC(=O)OCc2cccnc2)cc1 [entinostat]
Procedure, shortened: as §1

[16] = compound: O=C(CCCCCCC(=O)Nc1ccccc1)NO [vorinostat]
Procedure, shortened: as §1

[17] = compound: O=C(CCCCCCNC(=O)c1cnc(N(c2ccccc2)c2ccccc2Cl)nc1)NO [citarinostat]
Procedure, shortened: as §1

[18] = compound: O=C(O)c1ccc2c(c1)nc(Nc1cccc(Cl)c1)c1ccncc12 [silmitasertib]
Procedure, shortened: as §1

[19] = compound: O=C1NC(=O)C(c2cnc3ccccn23)=C1c1cn2c3c(cc(F)cc13)CN(C(=O)N1CCCCC1)CC2
Procedure, shortened: as §1

[20] = compound: c1cc(OCCN2CCCCC2)cc(-c2n[nH]c3ccc(-c4nnc[nH]4)cc23)c1
Procedure, shortened: as §1

Sequence of UniProt Q14980 (Q14980 whole entry, looked up): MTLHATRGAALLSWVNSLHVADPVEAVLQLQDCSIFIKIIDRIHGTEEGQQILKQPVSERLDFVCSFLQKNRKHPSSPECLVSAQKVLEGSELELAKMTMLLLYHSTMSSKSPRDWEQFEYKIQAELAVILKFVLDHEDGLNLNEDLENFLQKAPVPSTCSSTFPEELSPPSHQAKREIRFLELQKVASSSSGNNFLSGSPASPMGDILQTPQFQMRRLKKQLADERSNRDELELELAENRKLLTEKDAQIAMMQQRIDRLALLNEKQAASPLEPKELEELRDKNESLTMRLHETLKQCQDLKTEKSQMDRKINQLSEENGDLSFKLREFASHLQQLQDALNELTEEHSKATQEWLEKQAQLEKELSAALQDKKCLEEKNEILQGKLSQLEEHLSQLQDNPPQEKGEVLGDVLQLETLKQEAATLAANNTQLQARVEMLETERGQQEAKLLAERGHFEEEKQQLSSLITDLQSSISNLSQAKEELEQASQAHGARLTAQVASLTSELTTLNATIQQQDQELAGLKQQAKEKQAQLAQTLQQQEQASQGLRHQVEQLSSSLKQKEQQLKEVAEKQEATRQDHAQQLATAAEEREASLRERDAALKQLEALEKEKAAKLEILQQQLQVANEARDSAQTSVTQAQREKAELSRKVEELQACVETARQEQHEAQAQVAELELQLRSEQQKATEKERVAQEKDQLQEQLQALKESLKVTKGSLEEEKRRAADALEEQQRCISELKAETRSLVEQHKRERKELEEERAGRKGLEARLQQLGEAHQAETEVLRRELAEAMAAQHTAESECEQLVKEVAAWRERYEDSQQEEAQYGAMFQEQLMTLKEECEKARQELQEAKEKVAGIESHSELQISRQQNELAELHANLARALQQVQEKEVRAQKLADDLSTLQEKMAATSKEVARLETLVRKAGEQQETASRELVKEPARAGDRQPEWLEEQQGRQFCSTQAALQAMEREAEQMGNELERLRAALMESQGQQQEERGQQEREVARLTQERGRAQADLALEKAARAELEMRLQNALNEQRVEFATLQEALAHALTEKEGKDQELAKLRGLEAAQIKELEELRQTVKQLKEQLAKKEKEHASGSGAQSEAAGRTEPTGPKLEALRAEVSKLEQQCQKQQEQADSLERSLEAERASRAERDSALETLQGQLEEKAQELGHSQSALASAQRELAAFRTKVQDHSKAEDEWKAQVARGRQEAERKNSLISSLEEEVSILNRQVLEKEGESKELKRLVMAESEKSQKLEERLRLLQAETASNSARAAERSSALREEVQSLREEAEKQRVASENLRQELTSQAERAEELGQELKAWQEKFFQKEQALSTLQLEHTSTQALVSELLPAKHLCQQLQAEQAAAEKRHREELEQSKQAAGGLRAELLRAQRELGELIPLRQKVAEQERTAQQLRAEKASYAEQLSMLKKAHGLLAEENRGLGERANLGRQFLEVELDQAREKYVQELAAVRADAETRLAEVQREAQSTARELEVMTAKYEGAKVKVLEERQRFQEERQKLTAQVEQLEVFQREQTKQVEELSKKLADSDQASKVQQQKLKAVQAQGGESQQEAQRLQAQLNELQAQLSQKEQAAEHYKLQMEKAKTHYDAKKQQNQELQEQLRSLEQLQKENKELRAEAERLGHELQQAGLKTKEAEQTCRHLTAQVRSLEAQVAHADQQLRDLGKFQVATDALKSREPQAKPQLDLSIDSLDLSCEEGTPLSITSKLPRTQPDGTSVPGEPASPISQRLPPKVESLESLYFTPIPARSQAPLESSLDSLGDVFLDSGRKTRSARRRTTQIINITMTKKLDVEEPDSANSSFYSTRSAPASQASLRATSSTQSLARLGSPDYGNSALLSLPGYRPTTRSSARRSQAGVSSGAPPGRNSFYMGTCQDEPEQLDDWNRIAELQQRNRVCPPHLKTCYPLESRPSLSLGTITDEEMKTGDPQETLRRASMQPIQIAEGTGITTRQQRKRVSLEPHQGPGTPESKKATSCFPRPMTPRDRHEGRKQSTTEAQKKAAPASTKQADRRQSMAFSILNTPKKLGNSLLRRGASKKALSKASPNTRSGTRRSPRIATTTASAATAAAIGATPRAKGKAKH
Sequence of UniProt Q9NR45 (Q9NR45 whole entry, looked up): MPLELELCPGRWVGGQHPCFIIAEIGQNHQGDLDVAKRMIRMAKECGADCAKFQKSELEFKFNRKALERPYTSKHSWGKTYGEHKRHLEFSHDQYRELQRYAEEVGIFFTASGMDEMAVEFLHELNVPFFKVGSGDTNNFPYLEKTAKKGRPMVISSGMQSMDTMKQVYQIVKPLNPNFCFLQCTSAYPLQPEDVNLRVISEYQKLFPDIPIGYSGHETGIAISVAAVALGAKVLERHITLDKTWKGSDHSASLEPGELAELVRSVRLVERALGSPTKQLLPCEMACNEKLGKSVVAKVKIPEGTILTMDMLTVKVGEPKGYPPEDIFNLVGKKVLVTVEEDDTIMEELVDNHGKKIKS
Sequence of UniProt Q92692 (Q92692 whole entry, looked up): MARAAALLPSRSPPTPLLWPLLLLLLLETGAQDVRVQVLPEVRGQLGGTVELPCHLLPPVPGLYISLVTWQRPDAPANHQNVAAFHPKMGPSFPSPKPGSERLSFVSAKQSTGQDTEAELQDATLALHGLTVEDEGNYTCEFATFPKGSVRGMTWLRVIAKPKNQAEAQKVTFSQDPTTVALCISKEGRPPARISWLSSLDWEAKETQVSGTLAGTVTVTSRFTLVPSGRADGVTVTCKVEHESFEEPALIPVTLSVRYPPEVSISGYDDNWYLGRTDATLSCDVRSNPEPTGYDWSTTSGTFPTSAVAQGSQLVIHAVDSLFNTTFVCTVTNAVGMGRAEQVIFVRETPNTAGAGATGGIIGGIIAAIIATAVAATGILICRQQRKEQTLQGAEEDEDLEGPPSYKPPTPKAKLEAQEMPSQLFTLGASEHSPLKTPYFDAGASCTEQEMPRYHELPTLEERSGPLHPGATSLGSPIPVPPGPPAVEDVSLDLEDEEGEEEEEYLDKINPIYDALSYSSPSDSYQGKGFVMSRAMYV
Sequence of UniProt Q96D46 (Q96D46 whole entry, looked up): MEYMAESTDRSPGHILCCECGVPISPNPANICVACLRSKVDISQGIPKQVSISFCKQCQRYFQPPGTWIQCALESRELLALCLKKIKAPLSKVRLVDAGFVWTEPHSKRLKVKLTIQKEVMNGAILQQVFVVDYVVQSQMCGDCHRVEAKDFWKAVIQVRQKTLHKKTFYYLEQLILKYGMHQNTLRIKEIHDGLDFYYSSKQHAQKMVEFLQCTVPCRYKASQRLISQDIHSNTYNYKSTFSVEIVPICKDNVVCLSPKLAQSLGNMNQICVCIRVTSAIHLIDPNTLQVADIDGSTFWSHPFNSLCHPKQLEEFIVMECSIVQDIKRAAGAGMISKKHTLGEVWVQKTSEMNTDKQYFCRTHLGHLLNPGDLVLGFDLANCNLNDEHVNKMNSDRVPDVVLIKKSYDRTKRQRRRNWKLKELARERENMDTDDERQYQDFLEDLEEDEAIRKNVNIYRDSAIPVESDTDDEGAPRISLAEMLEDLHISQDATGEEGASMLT
Sequence of UniProt Q9NZT2 (Q9NZT2 whole entry, looked up): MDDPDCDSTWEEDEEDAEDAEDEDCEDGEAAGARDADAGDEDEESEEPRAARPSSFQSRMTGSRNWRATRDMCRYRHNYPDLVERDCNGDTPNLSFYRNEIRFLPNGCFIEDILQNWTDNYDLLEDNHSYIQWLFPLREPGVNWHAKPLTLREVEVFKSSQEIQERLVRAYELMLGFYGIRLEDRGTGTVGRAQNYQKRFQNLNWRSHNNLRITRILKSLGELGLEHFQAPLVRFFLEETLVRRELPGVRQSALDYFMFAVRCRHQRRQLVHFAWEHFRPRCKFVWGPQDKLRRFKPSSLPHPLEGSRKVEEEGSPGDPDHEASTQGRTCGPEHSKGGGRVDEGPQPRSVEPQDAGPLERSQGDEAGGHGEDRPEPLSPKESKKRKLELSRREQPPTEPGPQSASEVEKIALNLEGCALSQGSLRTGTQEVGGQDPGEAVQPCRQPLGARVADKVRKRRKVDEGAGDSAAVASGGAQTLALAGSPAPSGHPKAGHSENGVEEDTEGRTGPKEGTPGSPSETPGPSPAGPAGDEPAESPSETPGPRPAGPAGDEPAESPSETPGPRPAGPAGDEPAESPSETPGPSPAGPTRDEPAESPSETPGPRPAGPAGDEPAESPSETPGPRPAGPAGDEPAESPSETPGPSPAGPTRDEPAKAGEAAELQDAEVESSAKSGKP
Sequence of UniProt Q8NBF2 (Q8NBF2 whole entry, looked up): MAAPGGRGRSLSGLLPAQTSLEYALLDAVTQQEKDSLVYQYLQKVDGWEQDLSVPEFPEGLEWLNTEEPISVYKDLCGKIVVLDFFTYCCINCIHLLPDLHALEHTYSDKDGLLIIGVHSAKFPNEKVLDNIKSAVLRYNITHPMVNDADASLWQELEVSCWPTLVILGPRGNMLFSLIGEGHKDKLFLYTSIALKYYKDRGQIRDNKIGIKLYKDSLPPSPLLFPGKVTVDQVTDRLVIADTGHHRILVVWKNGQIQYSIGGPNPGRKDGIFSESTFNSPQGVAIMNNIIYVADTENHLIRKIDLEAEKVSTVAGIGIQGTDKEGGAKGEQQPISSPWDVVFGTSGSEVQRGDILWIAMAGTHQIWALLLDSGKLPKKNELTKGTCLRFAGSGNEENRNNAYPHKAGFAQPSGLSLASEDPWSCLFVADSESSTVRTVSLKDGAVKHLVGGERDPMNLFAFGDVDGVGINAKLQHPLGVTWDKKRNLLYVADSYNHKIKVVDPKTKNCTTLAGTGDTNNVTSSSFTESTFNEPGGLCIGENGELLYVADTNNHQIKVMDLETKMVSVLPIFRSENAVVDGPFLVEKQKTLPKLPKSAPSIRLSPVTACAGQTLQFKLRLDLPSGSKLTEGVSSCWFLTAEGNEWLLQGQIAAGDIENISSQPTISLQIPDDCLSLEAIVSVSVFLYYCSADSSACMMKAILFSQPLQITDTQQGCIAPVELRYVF

Row | Target | log2 fold change [1] | log2 fold change [2] | log2 fold change [3] | log2 fold change [4] | log2 fold change [5] | log2 fold change [6] | log2 fold change [7] | log2 fold change [8] | log2 fold change [9] | log2 fold change [10] | log2 fold change [11] | log2 fold change [12] | log2 fold change [13] | log2 fold change [14] | log2 fold change [15] | log2 fold change [16] | log2 fold change [17] | log2 fold change [18] | log2 fold change [19] | log2 fold change [20]
1 | NOL11 (UniProt Q9H8H0) | -0.042 | 0.017 | -0.016 | 0.017 | 0.017 | 0.11 | -0.006 | 0.001 | 0.036 | -0.012 | 0.042 | 0.055 | 0.041 | 0.038 | -0.019 | -0.013 | 0.035 | 0.068 | 0.02 | -0.041
2 | NUMA1 (UniProt Q14980) | 0.121 | 0.005 | 0.031 | -0.22 | 0.019 | -0.013 | -0.194 | -0.031 | 0.086 | -0.043 | -0.117 | -0.091 | -0.139 | 0.101 | 0.072 | 0.002 | 0.01 | 0.005 | 0.007 | -0.12
3 | NMD3 (UniProt Q96D46) | 0.071 | 0.03 | 0.025 | 0.316 (active) | 0.014 | 0.123 | 0.083 | 0.028 | -0.107 | 0.083 | -0.159 | -0.034 | -0.098 | -0.037 | -0.001 | 0 | 0.085 | -0.048 | -0.071 | -0.047
4 | OGFR (UniProt Q9NZT2) | -0.041 | 0.114 | -0.024 | -0.093 | -0.114 | -0.008 | 0.036 | -0.002 | 0.025 | 0.328 (active) | 0.049 | -0.198 | 0.015 | 0.068 | -0.02 | 0.096 | 0.121 | 0.003 | -0.019 | -0.092
5 | NECTIN2 (UniProt Q92692) | 0.03 | -0.023 | -0.023 | 0.022 | -0.017 | 0.055 | 0.096 | 0.009 | 0.008 | 0.023 | 0 | 0.107 | 0.056 | 0.099 | -0.029 | -0.041 | 0.034 | -0.081 | -0.03 | -0.006
6 | NANS (UniProt Q9NR45) | 0.04 | 0.05 | 0.069 | -0.007 | -0.018 | -0.018 | 0.05 | -0.017 | -0.067 | -0.023 | 0.043 | -0.05 | 0.02 | -0.032 | 0.014 | 0.116 | 0.032 | -0.002 | -0.011 | 0
7 | NHLRC2 (UniProt Q8NBF2) | -0.141 | 0.002 | -0.05 | -0.004 | -0.052 | -0.001 | 0.042 | 0.006 | -0.024 | 0.058 | -0.077 | -0.02 | -0.171 | -0.065 | 0.009 | 0.02 | -0.007 | 0.009 | -0.063 | -0.015
8 | MTHFD1 (UniProt P11586) | 0.077 | 0.096 | 0.214 (active) | -0.051 | -0.135 | 0.019 | 0.069 | 0.021 | -0.088 | 0.122 | -0.028 | -0.011 | 0.094 | -0.028 | 0.024 | 0.05 | 0.051 | -0.039 | -0.042 | -0.021
